Among the test systems are RIOK1; RIOK2; RIOK3; RIPK1; RIPK2; RIPK4; RIPK5; ROCK1; ROCK2; ROS1.
Conditions in all cases: concentration: 1 μM,replicates: in singlicate; n = 1
Test [1] relates to RPS6KA4(Kin.Dom.1-N-terminal).
The test system of test [2] is RPS6KA4(Kin.Dom.2-C-terminal).
The test system of test [3] is RPS6KA5(Kin.Dom.1-N-terminal).
For test [4], the system named is RPS6KA5(Kin.Dom.2-C-terminal).
Test [5] relates to T1, RSK1(Kin.Dom.1-N-terminal).
T1 construct: gene RPS6KA1

In test [6] the test system is T2, RSK1(Kin.Dom.2-C-terminal).
T2 construct: gene RPS6KA1

The test system of test [7] is T3, RSK2(Kin.Dom.1-N-terminal).
T3 construct: gene RPS6KA3

Test [8] has as its system T4, RSK2(Kin.Dom.2-C-terminal).
T4 construct: gene RPS6KA3

The test system of test [9] is T5, RSK3(Kin.Dom.1-N-terminal).
T5 construct: gene RPS6KA2

Test [10] deals with T6, RSK3(Kin.Dom.2-C-terminal).
T6 construct: gene RPS6KA2
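Note: KINOMEscan kinase panel screen.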

On to `CN(c1ccccc1CNc1nc(Nc2ccc3c(c2)CC(=O)N3)ncc1C(F)(F)F)S(C)(=O)=O`, for which the “%Inh” value is listed as 41% in the test on RIOK1; 0% with RIOK2; 61% in the test with RIOK3; 0% with RIPK1; 0% in the test with RIPK2; 0% with RIPK4. In addition, the “%Inh” value in the test with RIPK5 is given as 27%; in the test on ROCK1 it was 0%; in the test on ROCK2, 0%; with ROS1, 96.5%; in test [1], 89%; in test [2] it was 46%. Besides, the “%Inh” value in [3] was 71%; in [4], 14%; in test [5], 86%; in test [6], 0%; in test [7], 89%; in [8] it was 0%. In addition, the “%Inh” value was 91.1% in test [9] and 7% in [10].

`COc1cc2ncn(-c3cc(OCC4CCCCC4)c(C(N)=O)s3)c2cc1OC` [GSK204559]: the “%Inh” value in the test with RIOK1 is recorded as 90%; in the test with RIOK2, 5%; with RIOK3, 67%; in the test with RIPK1, 2%; with RIPK2, 0%; in the test on RIPK4 it was 0%. The “%Inh” value in the test on RIPK5 is listed as 0%; in the test on ROCK1 it was 0%; in the test on ROCK2, 0%; in the test on ROS1, 9%; in test [1], 7%; in [2] it was 0%. Also, the “%Inh” value in [3] was found to be 28%; in test [4], 0%; in test [5], 8%; in test [6], 0%; in [7] it was 7%; in [8], 30%. In addition, the “%Inh” value is listed as 22% in test [9] and 8% in [10].

In the case of `CCOC(=O)N1CCC(n2cnc(-c3ccc(F)cc3)c2-c2ccnc(N)n2)CC1` [SB-219952], the “%Inh” value with RIOK1 is 51%; in the test on RIOK2, 24%; in the test with RIOK3, 35%; in the test with RIPK1, 18%; in the test with RIPK2, 34%; in the test with RIPK4, 64%. The “%Inh” value with RIPK5 came to 5%; with ROCK1, 45%; in the test with ROCK2 it was 12%; in the test on ROS1, 15%; in [1], 6%; in test [2], 7%. Besides, the “%Inh” value in test [3] worked out at 1%; in test [4] it was 0%; in [5] it was 11%; in [6], 32%; in test [7] it was 23%; in test [8], 0%. Also, the “%Inh” value in test [9] is listed as 8%; in test [10] it was 36%.

For `CN1CCN(CCCNc2nccc(-c3c(-c4ccc(F)cc4)nn4cc(C(N)=O)ccc34)n2)CC1` [GW622475], the “%Inh” value in the test with RIOK1 stood at 46%; in the test with RIOK2, 27%; with RIOK3, 36%; in the test with RIPK1, 10%; in the test with RIPK2, 85%; with RIPK4, 28%. Moreover, the “%Inh” value in the test with RIPK5 amounted to 0%; in the test on ROCK1, 0%; in the test on ROCK2, 20%; with ROS1, 4%; in test [1], 13%; in test [2], 0%. The “%Inh” value in test [3] turned out to be 19%; in test [4] it was 14%; in test [5], 28%; in test [6], 63%; in [7] it was 0%; in test [8], 100%. In addition, the results for the “%Inh” value in [9] and in test [10] were 12% and 14%, respectively.

For the compound `O=C(Nc1cccc(Oc2ccc3nccn3n2)c1)Nc1cccc(C(F)(F)F)c1`, the “%Inh” value in the test with RIOK1 stood at 0%; in the test on RIOK2, 0%; in the test on RIOK3, 0%; with RIPK1, 5%; with RIPK2, 12%; with RIPK4, 0%. The “%Inh” value in the test with RIPK5 is recorded as 0%; in the test on ROCK1, 3%; with ROCK2, 0%; in the test on ROS1, 0%; in [1], 24%; in [2], 0%. Further, the “%Inh” value in test [3] is 0%; in [4], 0%; in test [5], 0%; in test [6], 9%; in test [7], 8%; in [8], 25%. The “%Inh” value in [9] and in test [10] was 0% in each case.

Take `COc1cc2c(Nc3ccc(NC(=O)c4ccccc4)cc3)ncnc2cc1OCCCN1CCOCC1` [GSK301329]: the “%Inh” value in the test with RIOK1 was determined as 26%; with RIOK2 it was 14%; with RIOK3, 21%; in the test on RIPK1 it was 0%; in the test with RIPK2, 55%; in the test on RIPK4, 0%. The “%Inh” value is on record as 2% in the test with RIPK5; 1% in the test on ROCK1; 0% in the test on ROCK2; 3% in the test with ROS1; 20% in test [1]; 0% in test [2]. Besides, the “%Inh” value is 0% in [3]; 0% in test [4]; 11% in [5]; 0% in test [6]; 0% in test [7]; 1% in test [8]. In addition, the “%Inh” value in test [9] and in test [10] was 0% in each case.

On to `CCn1c(-c2nonc2N)nc2cncc(Br)c21` [SB-738004], for which the “%Inh” value is on record as 19% in the test with RIOK1; 3% in the test with RIOK2; 17% in the test with RIOK3; 27% in the test on RIPK1; 11% with RIPK2; 58% in the test with RIPK4. Also, the “%Inh” value with RIPK5 was 1%; with ROCK1 it was 99.7%; with ROCK2 it was 99.6%; in the test on ROS1, 7%; in test [1], 3%; in test [2], 86%. The “%Inh” value was 0% in [5]; 38% in test [6]; 50% in [7]; 27% in test [8]; 9% in [9]; 6% in test [10].

Turning to `C[C@@H]1CCN(C(=O)N2CCCC2)C[C@@H]1N(C)c1ncnc2[nH]ccc12`, the “%Inh” value with RIOK1 worked out at 0%; in the test with RIOK2 it was 0%; in the test on RIOK3 it was 2%; with RIPK1, 0%; in the test with RIPK2, 0%; in the test on RIPK4, 13%. Besides, the “%Inh” value with RIPK5 turned out to be 24%; in the test on ROCK1, 43%; in the test on ROCK2 it was 67%; with ROS1 it was 23%; in test [1], 0%; in [2], 2%. Further, the “%Inh” value in test [3] is 0%; in test [4], 0%; in [5] it was 0%; in test [6], 14%; in test [7] it was 10%; in test [8], 0%. The “%Inh” value is recorded as 0% in test [9] and 22% in [10].

Turning to `Cc1nnc(-c2ccc3occ(-c4ccc(S(C)=O)cc4)c3n2)o1` (stereo not drawn), the “%Inh” value with RIOK1 came out at 0%; with RIOK2, 0%; in the test on RIOK3 it was 7%; with RIPK1, 0%; in the test on RIPK2, 0%; with RIPK4, 0%. Also, the “%Inh” value (with RIPK5; in the test with ROCK1; with ROCK2; in the test with ROS1; in test [1]; in test [2]) was 0% throughout. The “%Inh” value in [3] is 9%; in [4] it was 0%; in [5] it was 0%; in test [6], 14%; in test [7] it was 0%; in test [8] it was 0%. In addition, the “%Inh” value turned out to be 0% in test [9] and 3% in [10].

Regarding `CS(=O)(=O)c1cccc(CNc2nc(Nc3ccc4c(c3)[C@@H]3C[C@@H]4CNC3=O)ncc2C(F)(F)F)c1`, the “%Inh” value is 76% in the test with RIOK1; 0% with RIOK2; 67% in the test on RIOK3; 0% in the test on RIPK1; 0% with RIPK2; 77% in the test on RIPK4. Moreover, the “%Inh” value is on record as 75% in the test on RIPK5; 0% in the test with ROCK1; 0% in the test with ROCK2; 86% in the test on ROS1; 33% in [1]; 0% in [2]. The “%Inh” value is 0% in test [3]; 46% in test [4]; 66% in [5]; 7% in test [6]; 84% in [7]; 0% in [8]. Moreover, the “%Inh” value in test [9] is recorded as 85%; in [10], 13%.

`Cc1cccc(-c2nc(Nc3ccncc3)c3sccc3n2)n1` [GW869641]: the “%Inh” value in the test on RIOK1 was 35%; with RIOK2 it was 42%; in the test with RIOK3, 28%; with RIPK1, 0%; with RIPK2, 62%; in the test with RIPK4, 42%. Moreover, the “%Inh” value in the test with RIPK5 is 25%; with ROCK1, 27%; in the test on ROCK2 it was 38%; in the test on ROS1, 21%; in test [1] it was 30%; in test [2] it was 7%. The “%Inh” value in test [3] was 19%; in test [4] it was 0%; in test [5], 2%; in test [6], 8%; in test [7], 41%; in test [8] it was 50%. Besides, the “%Inh” value in test [9] worked out at 7%; in test [10], 21%.

Regarding `CCn1c(-c2nonc2N)nc2cncc(CNC3CCNCC3)c21.Cl` [SB-747651], the “%Inh” value in the test with RIOK1 is given as 30%; with RIOK2 it was 0%; in the test on RIOK3, 6%; in the test with RIPK1, 0%; in the test on RIPK2, 5%; in the test with RIPK4, 19%. Besides, the “%Inh” value in the test on RIPK5 was determined as 0%; in the test with ROS1, 0%; in test [1], 44%; in [2], 6%; in [3], 78%; in test [4], 0%. In addition, the “%Inh” value was found to be 21% in [5]; 0% in test [6]; 16% in [7]; 6% in test [8]; 7% in [9]; 9% in [10].

Turning to `O=C1NCCc2[nH]c(-c3ccncc3)cc21`, the “%Inh” value in the test with RIOK1 came to 35%; in the test with RIOK2, 20%; with RIOK3, 30%; with RIPK1 it was 4%; with RIPK2, 4%; in the test on RIPK4, 56%. Further, the “%Inh” value with RIPK5 is recorded as 24%; with ROCK1 it was 97.9%; in the test on ROCK2 it was 95.4%; in the test with ROS1 it was 21%; in [1], 15%; in [2], 92.7%. The “%Inh” value in test [3] was 0%; in [4], 58%; in test [5] it was 4%; in test [6], 35%; in [7] it was 8%; in test [8], 23%. The “%Inh” value is 16% in test [9] and 27% in test [10].

Regarding `Cc1ccc(C(=O)Nc2ccc(Oc3ccc4nc(NC(=O)C5CC5)cn4c3)c(F)c2)c(=O)n1-c1ccccc1`, the “%Inh” value in the test on RIOK1 was 0%; with RIOK2, 0%; with RIOK3, 9%; with RIPK1, 99.9%; in the test with RIPK2, 12%; with RIPK4, 0%. Further, the “%Inh” value turned out to be 0% in the test on RIPK5; 0% with ROCK1; 0% in the test with ROCK2; 0% in the test with ROS1; 22% in test [1]; 0% in test [2]. In addition, the “%Inh” value in test [3] was determined as 0%; in test [4], 0%; in test [5], 0%; in test [6], 0%; in test [7], 0%; in test [8] it was 37%. Further, the results for the “%Inh” value in test [9] and in test [10] were 22% and 2%, respectively.

The record behind these values is publication PMC5540273 (PLoS ONE, 2017).
